In PubChem BioAssay AID493168 (National Center for Advancing Translational Sciences (NCATS), 2011):
Records with an inconclusive call do not appear. Active and inactive are the calls of the source. The call rests on the fitted dose curve; in most records, active means well fitted inhibition curve with a large enough effect; inconclusive means small, poorly fitted or top-dose-only effect, or effect the other way; inactive means flat fitted curve, though single readings scatter.

biological target: Ubiquitin carboxyl-terminal hydrolase 2 (Homo sapiens) (UniProt O75604); assay: Confirmation Assay for Inhibitors of Ubiquitin-specific Protease USP2a Using CHOP2 as the Reporter; details: USP2 core, Ub-CHOP2 coupled reporter fluorescence; series mostly up to 38.3 µM; further: nearly all actives have a fitted effect of over 55% in size
Sequence (O75604 whole entry, looked up): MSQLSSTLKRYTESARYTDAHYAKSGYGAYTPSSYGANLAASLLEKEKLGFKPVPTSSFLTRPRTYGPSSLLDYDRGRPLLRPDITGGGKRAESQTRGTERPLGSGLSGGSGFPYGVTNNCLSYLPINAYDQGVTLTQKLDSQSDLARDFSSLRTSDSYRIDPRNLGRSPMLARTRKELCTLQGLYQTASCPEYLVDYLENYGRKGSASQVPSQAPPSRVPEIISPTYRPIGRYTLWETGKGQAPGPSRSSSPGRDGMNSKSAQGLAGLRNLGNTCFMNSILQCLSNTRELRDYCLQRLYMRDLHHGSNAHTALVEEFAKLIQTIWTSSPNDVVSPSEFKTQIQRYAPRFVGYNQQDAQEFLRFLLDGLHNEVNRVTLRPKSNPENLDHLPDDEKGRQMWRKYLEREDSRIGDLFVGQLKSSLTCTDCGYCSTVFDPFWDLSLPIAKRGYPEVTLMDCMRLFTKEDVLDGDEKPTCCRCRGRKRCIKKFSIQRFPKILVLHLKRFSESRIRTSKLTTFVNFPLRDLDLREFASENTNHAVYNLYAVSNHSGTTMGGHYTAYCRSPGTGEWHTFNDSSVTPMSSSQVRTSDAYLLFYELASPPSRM
Summary of the method: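 USP2 core (10 nM final) was preincubated with compound for 30 min at RT in Tris-HCl pH 8.0, CaCl2, beta-mercaptoethanol, CHAPS. Ub-CHOP2 and reporter substrate (25 nM final each) were added, and fluorescence (Ex 485/Em 531 nm) was read after 60 min.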
Potency means the concentration at half of the fitted maximal effect.

Potency, active:
CCOc1ccc(C=NNc2ccc(S(=O)(=O)Nc3ccccc3C(=O)O)cc2[N+](=O)[O-])cc1 7.36 µM
O=C(Nc1ccc(Nc2ccncc2)cc1)c1ccc(Nc2ccnc3ccc([N+](=O)[O-])cc23)cc1 7.36 µM
O=C(O)C1Nc2c(O)cc(Cl)c([N+](=O)[O-])c2C2C=CCC12 (centres undefined) 9.27 µM
O=C1Nc2ccccc2SC(c2ccccc2)C1O (centres undefined) 13.1 µM
C#CCOCCOCCOCCNc1nc(N2CCN(C(=O)CCCCCCCCCCNC(=O)[C@H](CO)n3cc(CCCSC)nn3)CC2)nc(N2CCN(C(=O)CCCCCCCCCCNC(=O)[C@H](CCCN=C(N)N)n3cc(C[C@@H](C)CC)nn3)CC2)n1 18.5 µM
CCCCCCCCCCCCCCCC[N+](C)(C)CCN(Cc1ccc(OC)cc1)c1ncccn1 11.7 µM
COc1ccc(NC(=O)c2cc(-c3ccco3)nc3ccccc23)cc1S(=O)(=O)N1CCOCC1 18.5 µM

Potency, inactive:
COc1ccc(C2CC(=O)N3CN(c4ccccc4F)CSC3=C2C#N)cc1OC (centres undefined)
O=C(Cn1nc(-c2cccs2)ccc1=O)Nc1ccc(Br)cc1
CCC(C(=O)Nc1nnc(-c2ccco2)s1)c1ccccc1 (centres undefined)
C=CCOc1cccc(C2C(C(=O)c3ccco3)=C(O)C(=O)N2CCN(CC)CC)c1 (centres undefined)
O=C(Nc1ccc2c(c1)OCO2)NC1(C(F)(F)F)Oc2ccccc2O1
CCOC(=O)c1c(-c2ccc(C)o2)csc1NC(=O)COC(=O)c1ccc(NC(N)=O)cc1
CCCCCCCC/C=C\CCCCCCCC(=O)NCCc1ccc(O)c(O)c1
CC(=O)Nc1cc[n+](CC(=O)c2ccc(Cl)cc2)cc1
CC(/C=N/NC(=O)c1cc(-c2cccs2)[nH]n1)=C\c1ccccc1
Cc1ccc(NC(=O)Cn2nc(C)c3ccccc3c2=O)cc1F
CCOc1ccc(NC(=O)c2cccc(-n3cnnn3)c2)cc1
FC(F)(F)C1=Nc2cccc3cccc(c23)N1
COc1ccc(/C=C(\NC(=O)c2ccc(OC)c(OC)c2)C(=O)N2CCN(C)CC2)cc1
CCn1c(CN2CCOCC2)nnc1SCC(=O)Nc1ccc(C(C)=O)cc1
Nc1ccc2nc(-c3cccc(-c4nc5ccc(N)cc5[nH]4)c3)[nH]c2c1
COC(=O)c1nnn(-c2nonc2N)c1CSc1ccccn1
Cc1cc(-c2csc(NC(=O)c3ccc(=O)[nH]c3)n2)c(C)n1Cc1ccccc1
COc1cc(NC(=O)COC(=O)CSc2ccccc2F)c(C)cc1[N+](=O)[O-]
Cc1cccc(NC(=S)NCc2ccc3c(c2)cc(C)n3C)c1C
O=C(CNC(=O)C1CCCCC1)NC1=NCCS1
O=C(NCCOC(=O)c1ccccc1C(=O)OCCNC(=O)c1cccnc1)c1cccnc1
CC1CCCCN1CCNC(=O)CC1Oc2ccccc2NC1=O (centres undefined)
CCOC(=O)C1CCN(CC(O)COc2ccc(C(C)(C)C)cc2)CC1 (centres undefined)
O=C(Nc1nnc(-c2ccco2)s1)C1CCCCC1
Cc1n[nH]c(C)c1S(=O)(=O)N1CCCC(C(=O)Nc2nccs2)C1 (centres undefined)
Cc1noc(/C=C/NCc2cccnc2)c1S(=O)(=O)N(C)CC(=O)N1CCc2ccccc21
Cc1cc(=O)n2[nH]c(-c3sccc3-n3c(C)ccc3C)cc2n1
Cc1cc(C)n(C(=O)c2cccc(S(=O)(=O)N3CCCC3)c2)n1
Cc1ccc(N2CN=c3s/c(=C\c4cccnc4)c(=O)n3C2)cc1
Cc1ccc(NS(=O)(=O)c2cccc(C(=O)OCC(=O)NCc3ccco3)c2)cc1
COc1cccc(-c2csc3nnc(SCC(=O)NCc4cccs4)n23)c1
C[C@@H]1CN([C@H](C)CO)C(=O)c2cc(NS(=O)(=O)c3ccc(F)cc3)ccc2O[C@@H]1CN(C)Cc1ccc(Cl)c(Cl)c1
